# From PubChem BioAssay (NCI)
# This is part of a sample that, as a whole, favours compounds with a hit. Of some 83,000 tested, about 20% had one in any assay.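 Each cell line was grown in a 96-well plate and treated with one concentration of compound for 48 hours. Values below 10 were considered active.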 Values without a mark were called inactive. Calls of active or inactive are those of the source.
# Tests used:
# Assay in all cases: NCI-60 one-dose screen, 48 h (100 = growth as untreated, 0 = no growth, -100 = all killed)
# Details in all cases: 10 µM unless noted
# SR leukemia = test system: SR leukemia
# RPMI-8226 leukemia = test system: RPMI-8226 leukemia
# OVCAR-8 ovarian = test system: OVCAR-8 ovarian
# OVCAR-5 ovarian = test system: OVCAR-5 ovarian
# OVCAR-4 ovarian = test system: OVCAR-4 ovarian
# SK-OV-3 ovarian = test system: SK-OV-3 ovarian
# IGROV1 ovarian = test system: IGROV1 ovarian
# OVCAR-3 ovarian = test system: OVCAR-3 ovarian
# HS 578T breast = test system: HS 578T breast
# NCI/ADR-RES ovarian = test system: NCI/ADR-RES ovarian
Structure (SMILES),growth (SR leukemia),growth (RPMI-8226 leukemia),growth (OVCAR-8 ovarian),growth (OVCAR-5 ovarian),growth (OVCAR-4 ovarian),growth (SK-OV-3 ovarian),growth (IGROV1 ovarian),growth (OVCAR-3 ovarian),growth (HS 578T breast),growth (NCI/ADR-RES ovarian)
COc1ccc2c(c1)c(-c1nc(-c3c[nH]c4ncccc34)cs1)cn2CCNC(=O)OC(C)(C)C,62.7%,41.2%,45.7%,104%,55.7%,110%,61.1%,84.4%,76.3%,56.6%
CN(C)c1ccc(C(=O)c2ccc(N(C)C)c(N)c2)cc1N,7.86% (active),60.4%,41.6%,75.7%,47%,24.6%,72.8%,-31% (active),7.6% (active),-14% (active)
Cn1c(=O)c2c(ncn2CCC(=O)Nc2ccc(F)cc2)n(C)c1=O,105%,97.2%,108%,103%,111%,85%,112%,107%,103%,106%
N=C(N)N=Nc1ccc(O)cc1,35.6% [100 µM],65.7% [100 µM],36.7% [100 µM],116% [100 µM],68.9% [100 µM],106% [100 µM],85% [100 µM],68.3% [100 µM],60% [100 µM],36.8% [100 µM]
Cc1cc(N(CCNc2ccnc3cc(Cl)ccc23)Cc2ccco2)nc(Cl)n1,-14.5% (active),-29.5% (active),-26.6% (active),-37.5% (active),-59.7% (active),-36.3% (active),-72.1% (active),-89.5% (active),6.7% (active),-4.64% (active)
Cn1c2c(Cl)c(Cl)ccc2c2c(C#N)c[nH]c(=O)c21,112%,65.2%,91.2%,123%,99.5%,107%,89.5%,110%,84.5%,103%
COc1cc(-c2cc3cc(O)ccc3oc2=O)cc(OC)c1OC,84%,91.7%,93.8%,88.8%,97.3%,102%,98.7%,114%,81.6%,91.2%
Cc1ccc2oc(=O)cc(-c3sc(N4CCCCC4)nc3-c3ccccc3)c2c1,77.3%,99.9%,98.4%,102%,92.4%,86.9%,59.9%,97.2%,96.7%,98.4%
Cc1ccc(-c2nc([P+](c3ccccc3)(c3ccccc3)c3ccccc3)c(N3C[C@H]4C[C@H](C3)c3cccc(=O)n3C4)o2)cc1,87.9%,11.5%,86.6%,105%,77.3%,123%,46.4%,54%,94.4%,94.9%
COc1cc(-c2cc3ncccc3c3nc(N)c4cccnc4c23)cc(OC)c1OC,28.3%,23.2%,26.9%,35.7%,54.3%,20.5%,41%,15.1%,16.8%,10.5%
Cc1cc(C=O)c(C)c2c1[nH]c1ccccc12,85.5%,93.9%,93%,62.4%,87.8%,106%,97.6%,108%,107%,94.2%
COC(=O)C(Cc1ccccc1)n1cc(COc2nc(Cl)nc(Nc3ccc(Cl)cc3)n2)nn1 (stereo not given),66.8%,72.7%,96.1%,116%,104%,106%,99%,87.2%,81.6%,101%
COc1ccc(-c2nc(SCC(=O)Nc3ccc(C(C)=O)cc3)[nH]c(=O)c2C#N)cc1,97.5%,114%,91%,97.3%,108%,79.5%,106%,108%,115%,108%
Cn1cc(-c2csc(-c3cn(CCN)c4ccc(Br)cc34)n2)c2cccnc21,9.41% (active),59.5%,76.5%,76.5%,54.3%,91.6%,38.8%,72.5%,74.5%,86.4%
COc1ccc(OC)c(-c2c(C#N)c(-c3ccco3)nc3c2c(-c2ccccc2)nn3-c2ccccc2)c1,101%,96.7%,96.2%,95.5%,103%,95.8%,88.9%,112%,86.2%,93.8%
CCN1CCN(c2nc(C)cc(N(CCCNc3ccnc4cc(Cl)ccc34)Cc3ccco3)n2)CC1,-16.5% (active),8.04% (active),58.5%,79.7%,59.7%,97.2%,51.2%,53%,70.3%,55.8%
Cc1ccc(C)c2c1CCC2C(C)C (stereo not given),89.3%,96.7%,100%,98.3%,100%,92.9%,103%,104%,100%,105%
C=C1C(=O)O[C@H]2[C@H]1CC/C(COC(=O)N[C@H](Cc1c[nH]c3ccccc13)C(=O)OC)=C\CC[C@@]1(C)O[C@@H]21,3.67% (active),2.85% (active),50.5%,98.6%,61.4%,96.2%,16.5%,-21.9% (active),81.1%,87.2%
Cn1cnc2c1c(=O)n(CCC(=O)Nc1ccc(F)cc1)c(=O)n2C,102%,101%,102%,101%,109%,91.2%,107%,115%,106%,109%
CCOc1ccc(NC(=O)c2ccoc2COc2ccccc2)cc1,113%,91.8%,104%,103%,101%,106%,93.5%,109%,105%,102%
COc1ccc(/C=C/C(=O)NCC(C)O)cc1 (stereo not given),105%,105%,97.9%,89.2%,104%,87.8%,93.2%,103%,94.4%,106%
Cn1cc(-c2csc(-c3cn(CCCN4CCCCC4)c4ccc(Br)cc34)n2)c2cccnc21,-48.9% (active),-35.3% (active),-16.4% (active),30.8%,32.3%,75.2%,-20.1% (active),-75.6% (active),60.8%,19.9%
Fc1ccc(NCc2nnc(-c3ccc(Cl)cc3)o2)cc1,71.1%,54.1%,79.9%,86.9%,69.2%,81.5%,51.6%,79.6%,84.6%,90.6%
O=C(NCN1C(=O)c2cccc3cccc(c23)C1=O)N1CCC(Cc2ccccc2)CC1,89.6%,87.8%,102%,104%,98.8%,91.3%,100%,109%,95.8%,102%
CN1CCN(c2ccc3nc(-c4[nH]ncc4Nc4ncnc5[nH]ccc45)[nH]c3c2)CC1,-6.78% (active),101%,7.18% (active),6.49% (active),-10.9% (active),12.6%,0.386% (active),-0.64% (active),15.8%,80.4%
